Screening results as filed in PubChem BioAssay.
Rows were chosen to be rich in hits. Some 7.5% of all compounds tested hit in one or more screens of this group.
FMDV inh = foot and mouth disease virus antiviral activity. FMDV antiviral cell-based qHTS. Potency, µM (doses to about 57.9 µM), without a hit: at the highest dose activity change, negative = inhibition, actives largely listed as inhibitors. actives 1.2% (n = 410,000); calls by dose curve; tested in HEK293T cells; also: read-out not given here; potency is read from the fitted curve at half-maximal effect; nearly all actives have a fitted effect of over 45% in size
HCV inhibitor = HCV inhibition; AID 651820; Huh7.5.1 HCVcc-Cre infection, luciferase reporter, 44 h; actives 3.4% (n = 340,000); Potency, µM (doses to about 41.8 µM), for inactives: top-dose activity change, negative = inhibition, hits mostly inhibitors; also: potency is read from the fitted curve at half-maximal effect
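Cells seeded at 1,000/well and cultured 4 h, then compounds added followed by HCVcc-Cre virus (~0.5 moi). After 44 h further culture, luciferase substrate was added, plates held 15 min at room temperature, and luminescence read for 15 sec.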
HCMV antiviral = human cytomegalovirus inhibition | activity change, negative = inhibition, % at 57.5 µM | HFF cells, HCMV-luciferase reporter, 72 h; hits give low values | actives 4.5% (n = 410,000); in the data active = activity change below about -60%; inconclusive = no clear call, values can overlap the other calls; inactive = above about -39%
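Inhibition of viral replication was scored as loss of reporter luminescence in HFFs infected with HCMV-luciferase (MOI 1 PFU/cell) for 72 h; compounds tested at 2 doses, normalized to buffer and Salinomycin controls.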
VACV mCherry inh = inhibitors of vaccinia virus infection (mCherry reporter signal) | Vaccinia virus mCherry reporter infection, fluorescence | Potency, µM (highest dose often 36.5 µM), inactives show at the highest dose activity change, negative = inhibition, hits mostly inhibitors | actives 0.63% (n = 310,000) | AID 720579; calls by dose curve; tested in A549 cells; also: potency is read from the fitted curve at half-maximal effect; nearly all actives have a fitted effect of over 35% in size
Vaccinia Venus = inhibitors of vaccinia virus (Venus reporter); Vaccinia virus Venus reporter expression, fluorescence; Potency, µM (highest dose often 36.5 µM), without a hit: top-dose activity change, negative = inhibition, hits mostly inhibitors; actives 0.46% (n = 330,000); calls by dose curve; tested in A549 cells; also: potency is read from the fitted curve at half-maximal effect; nearly all actives have a fitted effect of over 30% in size
Giardia FBPA inh = blocks Giardia fructose-bisphosphate aldolase activity; A8B2U2; purified Giardia FBPA; Potency, µM (doses to about 59.6 µM), for the others: at the highest dose activity, negative = inhibition, actives largely listed as inhibitors; actives 0.71% (n = 290,000); AID 2451; also: potency is read from the fitted curve at half-maximal effect; nearly all actives have a fitted effect of over 55% in size
Target sequence (A8B2U2 whole entry, looked up): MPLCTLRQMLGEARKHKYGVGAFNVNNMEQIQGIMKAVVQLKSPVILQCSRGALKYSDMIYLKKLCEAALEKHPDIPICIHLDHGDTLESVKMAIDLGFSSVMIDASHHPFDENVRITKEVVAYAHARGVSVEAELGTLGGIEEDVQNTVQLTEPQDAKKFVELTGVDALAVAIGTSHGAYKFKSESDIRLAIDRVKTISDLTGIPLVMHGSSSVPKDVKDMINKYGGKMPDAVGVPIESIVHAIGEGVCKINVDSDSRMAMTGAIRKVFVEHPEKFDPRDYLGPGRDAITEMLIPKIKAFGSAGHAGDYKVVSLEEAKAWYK
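Giardia FBPA (40 nM reagent) was preincubated 10 min at RT with compound (up to 57.5 uM final), then substrate plus GAPDH/TPI/NAD/arsenate coupling system with diaphorase/resazurin was added; resorufin fluorescence (525/598 nm) was read after 20 min.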
An asterisk follows results filed as active; i = inactive; ? = inconclusive; / = no result given; [ ] = dose if it differs, or a comment. Unless noted, calls follow the shape of the dose curve; as a rule, active = well fitted curve in the direction sought with a large enough effect; inconclusive = small, poorly fitted or top-dose-only effect, or another doubt; inactive = no such curve, though single readings can be large; an effect the other way counts as inactive or inconclusive. % is scaled to controls: 0 for no effect and ±100 for the full control effect.

SMILES	FMDV inh	HCV inhibitor	HCMV antiviral	VACV mCherry inh	Vaccinia Venus	Giardia FBPA inh
CCc1ccc(NC(=O)CSc2nc3ccccc3nc2N2CCCCC2)cc1	20.0%	-7.4%	-36.7	0.4%	-1.1%	-8.4%
Cc1ccc(C#CC[N+](C)(C)CC#Cc2ccccc2)cc1	-2.2%	-14.5%	-0.8	-22.6%	0.9%	-24.2%
COc1ccc(Nc2c3c(nc4ccccc24)CCC3)c(OC)c1	-22.8%	?	?	?	?	7.5%
CC1(C)NC(=S)NC1=S	-21.4%	10.5%	-99.6*	-15.0%	-10.8%	/
O=C(Sc1cccc2cccnc12)c1ccccc1Br	/	/	-96.9*	/	/	5.8%
CCc1ccc(NC(=O)NCC2CCN(Cc3cccc(Cl)c3)CC2)cc1	-11.2%	?	-6.5	/	/	3.8%
COc1ccc(NC(=O)c2cccc(NC3=NC4CS(=O)(=O)CC4S3)c2)cc1Cl (stereo not given)	?	-0.9%	21.6	i	-12.9%	-11.3%
O=Nc1ccc(O)c2ncccc12	?	?	-97.9*	/	/	?
Cc1ccc(/C=C2\C(=O)NC(=S)N(c3ccc(F)cc3)C2=O)s1	?	?	88.4	i	24.3%	0.1%
Cc1n[nH]c(=O)c2c(NC(=O)CSc3nn(-c4ccccc4)c(=S)s3)oc(C)c12	-5.4%	19.5%	-98.5*	-6.8%	-13.9%	/
O=C(c1ccccc1)c1ccccc1N/C=C/c1nnnn1-c1ccccc1	8.9%	6.31µM*	?	-5.0%	-21.8%	-0.8%
C=CCn1c(SCN2C(=O)c3ccccc3C2=O)nc2ccc(Cl)cc2c1=O	15.8µM*	-6.2%	20.8	-10.0%	-10.1%	-2.0%
CCN(CC)c1ccc(/C=C(\C#N)c2ccccn2)cc1	-44.1%	14.1µM*	/	i	-9.9%	0.7%
Cc1csc(NC(=O)C2CCN(S(=O)(=O)c3ccccc3F)CC2)n1	-29.2%	?	-60.3*	-14.7%	-3.9%	2.9%
CCc1ccccc1NC(=O)CSc1nnc(COc2ccccc2Cl)o1	-11.0%	/	-9.8	-9.3%	2.7%	/
Cc1cc(C)c(S(=O)(=O)N2CCCCC2)cc1N(C)S(=O)(=O)c1ccc(Cl)cc1	-13.8%	31.6µM*	?	-21.9%	?	8.1%
O=C(CCCl)N1c2ccccc2C=Cc2ccccc21	-4.7%	?	-71.4*	/	/	/
CC(=O)OCCN1C(=O)c2c(C)nc3ccc(S(=O)(=O)N4CCOCC4)cc3c2C1=O	-15.0%	/	/	/	/	-10.2%
C/C(CCC12CC3CC(CC(C3)C1)C2)=N\NC(N)=S	0.0%	11.2µM*	-36.9	11.2µM*	?	-0.4%
Cc1ccc(/C=C2\SC(=S)N(CCCC(=O)Nc3ccccn3)C2=O)cc1	?	?	-103.6*	i	-5.8%	-0.1%
Cc1cccc(NC(=O)c2oc3ccc(S(=O)(=O)N(C)C4CCCCC4)cc3c2C)c1C	-4.8%	/	-75.3*	-5.6%	-16.4%	/
COc1cc(CNC(C)C)ccc1OCC(=O)Nc1cccc2ccccc12	2.3%	?	-6.1	-9.0%	-25.1%	/
Cn1cnc(S(=O)(=O)N2CCC(C(=O)N3CCN(c4cccc(C(F)(F)F)c4)CC3)CC2)c1	-3.6%	/	-32.2	i	-5.7%	/
CCCCn1nnc(NC(=O)c2ccco2)n1	23.5%	1.2%	12.1	/	-23.1%	6.6%
Cc1ccc2[nH]c(C)cc(=O)c2c1	/	/	/	/	/	-9.9%[136 µM]
CC(=O)OCC(=O)Nc1ccc([N+](=O)[O-])cc1Cl	-8.1%	13.4%	-13.4	-4.9%	-6.0%	1.0%
